Rows were chosen to be rich in hits. Some 3.3% of all compounds tested hit in one or more screens of this group.
Calb FLC: C. albicans growth modulation with fluconazole; C. albicans CaCi-2 (fluconazole-resistant clinical isolate) + fluconazole, Alamar Blue growth, 48 h; growth inhibition, % (concentration not given with the values); 300,000 compounds, 0.57% hits;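 active = growth inhibition above about 58% in most replicates, limit read from the data, passing the limit was not always enough; inconclusive = exactly half the replicates above a set limit; inactive = most replicates below a set limit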;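 also: all wells also contain fluconazole at 8 µg/ml as a sub-toxic cotreatment; 0% = median of DMSO wells and 100% = median of geldanamycin control wells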
KCC2 mod: KCC2 (human) Cl- transport modulation. 190,000 compounds, 2.2% hits. AID 1456. KCC2 cells, thallium flux FluoZin-2 fluorescence. Q9H2X9. B-score of Tl+ flux slope (higher = more flux/activation; lower = inhibition) at 10 µM;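 active = thallium flux slope and its plate-corrected score both differing from the plate sample mean at a set confidence after two filtering rounds, in either direction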;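 also: slope of fluorescence scaled to starting intensity during 10 to 20 s after thallium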
PHOSPHO1 inh: blocks human PHOSPHO1 phosphatase activity; inhibition, % at 13.3 µM; Q8TCT1; 290,000 compounds, 1.1% hits; recombinant PHOSPHO1, absorbance phosphatase assay; in the data active = inhibition above about 60%
Target sequence (Q8TCT1 whole entry, looked up): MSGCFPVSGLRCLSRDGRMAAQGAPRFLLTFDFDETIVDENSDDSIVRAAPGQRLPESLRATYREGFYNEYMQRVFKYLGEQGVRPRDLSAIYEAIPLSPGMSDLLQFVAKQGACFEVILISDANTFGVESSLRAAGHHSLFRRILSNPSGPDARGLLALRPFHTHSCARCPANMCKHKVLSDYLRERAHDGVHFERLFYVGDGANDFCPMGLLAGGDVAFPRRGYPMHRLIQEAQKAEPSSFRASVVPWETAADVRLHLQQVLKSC
Efflux pump mplx: inhibitors of Candida antifungal efflux pumps expressed in yeast; S. cerevisiae Candida pump triplex, Nile Red efflux; inhibition, % at 10 µM; 330,000 compounds, 0.44% hits; AID 485275;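 active = plate passing quality check with inhibition over a set limit, or well fluorescence over plate mean plus 4 SD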;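 also: Nile Red retained in pooled yeast measured as flow cytometry median fluorescence; 0% = buffer negative control and 100% = Enniatin B positive control; higher means more Nile Red kept so more efflux inhibition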
Cardio protect: modulators protecting cardiomyocytes from myocardial damage; H9c2 cardiomyocytes, H2O2 injury protection, ATPLite, 2 h; protection from H2O2 cell death, % at 20 µM; 360,000 compounds, 0.63% hits; AID 588492;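 active = compounds giving at least 50% protection of heart cells from peroxide-induced death in the single-dose screen, raw or plate-pattern-corrected value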;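 also: 0% = DMSO wells with peroxide and 100% = DMSO wells without peroxide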
* marks the source's active call; other numbers are inactive results; ? = inconclusive; nt = not tested or not shown.

SMILES	Calb FLC	KCC2 mod	PHOSPHO1 inh	Efflux pump mplx	Cardio protect
CN(CC(=O)Nc1ccc(Cl)c(C(F)(F)F)c1)C(=O)C1CSC2(C)CCC(=O)N12 (configuration not stated)	1	nt	nt	0	-8
COCCn1c(C)cc(C(=O)CSc2nnc(-c3cccnc3)n2-c2ccccc2F)c1C	9	-0.027	90*	0	5
CC(C)(C)c1ccc(C(=O)N2CCN(c3ncccn3)CC2)cc1	-10	nt	42	0	-2
Cc1cc(Br)ccc1OCC(=O)NNC(=O)Cc1ccccc1	-1	-0.09	4	0	-6
COC(=O)[C@]1(Cc2ccccc2)N[C@H](CN(C)C(=O)c2ccc(F)cc2)[C@@H]2C(=O)N(Cc3ccccc3)C(=O)[C@@H]21	nt	nt	nt	0	7
COc1ccc(S(=O)(=O)N2CCN(C(c3ccccc3)c3ccccc3)CC2)cc1NC(C)=O	-21	nt	23	1	5
CCN(CC)c1ccc(C(=S)N2CCN(c3ccccc3)CC2)cc1	2	nt	74*	0	-18
COc1cccc(-c2cnc3c(NC=O)cc(-c4cccc(C(=O)N(C)C)c4)cn23)c1	nt	nt	nt	nt	58*
O=C(CSc1nc2ccccc2c(=O)[nH]1)N1CCN(c2ccccc2)CC1	1	nt	22	0	42
CCOc1ccc(C=NNC(=O)c2cccc3ccccc23)cc1OCC	nt	nt	nt	nt	-2
Nc1nonc1-n1nnc(C(=O)N/N=C/c2cc(Br)ccc2O)c1CNc1ccccc1	88*	nt	28	0	46
Oc1ccccc1C=NN1CCCCCC1	nt	nt	nt	nt	-3
CN(c1ccc(C(=O)NCc2ccccn2)cc1)S(=O)(=O)c1ccc(Cl)cc1	9	nt	61*	0	14
Cc1cc(F)ccc1S(=O)(=O)Nc1ccccc1C(=O)N1CCCC1	nt	nt	nt	0	4
O=C(Nc1ccc([N+](=O)[O-])cc1)c1cc(Cl)sc1Cl	0	nt	22	0	-6
COc1ccc(CCNC(=O)C(C)Sc2ccccc2)cc1OC (configuration not stated)	3	nt	60*	0	17
O=C1NC(=Nc2ccccc2Cl)S/C1=C\c1cccc([N+](=O)[O-])c1O	95*	nt	nt	0	-2
COC(=O)Sc1nc(N2CCOCC2)c2c(c1C#N)CC(C)(C)OC2	-3	-1.9	25	0	55*
CC(C(=O)N1CCc2ccccc21)N1CCN(Cc2ccc(Cl)cc2)CC1 (configuration not stated)	-10	nt	32	0	0
O=C(COC(=O)CC1CC2CCC1C2)Nc1ccccc1[N+](=O)[O-] (configuration not stated)	nt	nt	nt	0	-10
Oc1ccc(/C=N/Nc2nc(N3CCCC3)nc(N3CCCC3)n2)cc1O	?	-0.24	28	0	76*
CSc1nc2ccc(S(=O)(=O)N3CCCC3)cc2s1	4	nt	26	1	-4
Cc1cc(C)c(C)c(S(=O)(=O)NCCCN2CCCC2=O)c1C	-1	nt	48	-1	10
COc1ccccc1CNC(=O)COC(=O)CSc1ccc(F)cc1	2	nt	nt	0	5
Cc1cc(=O)oc2cc(OCC(=O)N/N=C/c3cc([N+](=O)[O-])ccc3O)ccc12	10	0.31	56	1	55*
SMILES	Calb FLC	KCC2 mod	PHOSPHO1 inh	Efflux pump mplx	Cardio protect
CCOc1cccc(C2C(C(=O)c3ccc(C)o3)=C(O)C(=O)N2Cc2ccccc2)c1 (configuration not stated)	14	nt	nt	nt	4
CC1CCCN(C(=O)COC(=O)c2cc(-c3cccs3)nn2-c2ccccc2)C1 (configuration not stated)	9	nt	nt	0	2
O=C(NNC(=S)Nc1cccc(C(F)(F)F)c1)c1cccc(Cl)c1	9	5.8*	7	0	-28
CCCNC(=O)c1cc(C2CCCN(C(=O)c3ccc(OC)cc3)C2)on1 (configuration not stated)	nt	nt	nt	nt	-2
Cn1ccnc1SCC(=O)c1ccc(Br)cc1	?	nt	61*	0	3
NC(N)=N/N=C/c1ccc(OCc2ccccc2)cc1	-12	nt	2	0	-5
CCn1cc(/C=C/C(=O)c2ccc(O)cc2)c(C)n1	4	0.81	60*	0	-25
CC(C)(C)c1cn(-c2ccc(F)cc2)c(=S)[nH]1	5	0.76	69*	0	-4
O=C(O)CCCCCN1C(=O)/C(=C\c2ccc(-c3ccc(Cl)cc3)o2)SC1=S	-4	-2.4	-2	1	-4
O=C(Nc1ccc2[nH]c(=S)sc2c1)c1ccccc1	-10	44*	-16	0	-11
O=C(Nc1ccc(F)cc1F)N1CCN(CCc2ccccc2)CC1	-7	-0.27	68*	0	4
COC(=O)c1c(NC(=O)CSc2nnc(Cn3nnc4ccccc43)n2C)sc(C)c1C	0	-2.4	21	0	7
N/C(=N\NC(=O)c1sccc1OCc1ccc(Cl)cc1Cl)c1ccccn1	?	-1.5	8	0	55*
N/C(Cc1ccccc1)=N\OC(=O)c1cccc2ccccc12	104*	nt	-6	0	-12
O=C1/C(=C\c2ccc(O)cc2)SC(=S)N1Cc1ccccc1	20	nt	40	0	-11
CCCOc1ccc(C(=O)NNC(=S)NC(C)=O)cc1	102*	3.6	24	0	22
CC1(C)C(=O)NC(=O)N1Cc1ccccc1	-5	nt	nt	0	1
CC(=O)N1CCN(c2ccccc2NC(=O)c2ccc(-c3cccc([N+](=O)[O-])c3)o2)CC1	-8	0.16	8	0	79*
COc1ccc(-n2cc(-c3ccc(C)cc3)[n+]3c2SCC3)cc1	107*	0.3	2	0	-21
COc1cccc(C2=CC(c3ccc(N(C)C)cc3)n3nnnc3N2)c1 (configuration not stated)	-13	nt	63*	0	-1
Nc1cccc(Oc2ccc3c(c2)C(=O)NC3=O)c1	6	nt	14	0	-3
Cc1ccc(-c2csc3nc4c5ccccc5c(NCCCN(C)C)nn4c(=O)c23)cc1	78*	-0.29	37	0	-24
COc1ccc(-n2nnnc2Sc2ccc(S(=O)(=O)N3CCOCC3)cn2)cc1	13	nt	85*	0	-6
COc1ccccc1Nc1nc2c(s1)CCC2	-25	0.81	76*	0	-14
COc1ccc(CCN2C(=O)NC(NS(=O)(=O)c3ccc(NC(C)=O)cc3)(C(F)(F)F)C2=O)cc1OC (configuration not stated)	-6	-0.54	64*	0	-2
Cc1onc(C(=O)Nc2sc3c(c2C#N)CCCC3)c1[N+](=O)[O-]	82*	0.09	21	0	1
CC1(C)CC[C@]2(C(=O)O)CC[C@]3(C)C(=CC[C@@H]4[C@@]5(C)CC[C@H](O)C(C)(C)[C@@H]5CC[C@]43C)[C@@H]2C1	nt	1.1	18	0	-2
CC(=O)c1cccc(-c2cnc3c(NC=O)cc(-c4ccccc4F)cn23)c1	nt	nt	nt	nt	59*

Bioassay records deposited in PubChem by several laboratories.
